{"source": "PubChem BioAssay (Tox21)", "note": "“And” between values parts separate entries of the source, which are not always exact repeats. Equal entries are not always repeated. Records with an inconclusive call do not appear. A number with no mark means an inactive call. The source made the active and inactive calls. Calls come from the whole dose curve; as a rule, active = well fitted inhibition curve with a large enough effect in the repeat runs; inconclusive = weak or mixed curves; inactive = no such curve, though single readings can be large or run the other way. % is set by controls: 0 for no effect and ±100 for the full control effect; potency is the fitted concentration of half-maximal effect.", "data": [{"experiment": "qHTS assay to identify small molecule antagonists of the thyroid receptor (TR) signaling pathway (AID 743065); note: nearly all actives have a fitted effect of over 55% in size", "conditions": "GH3.TRE-Luc, T3-stimulated luciferase inhibition, 23.5 h; series mostly up to 70.3 µM; activity, negative = inhibition: at the top concentration", "text": "U.S. Tox21 Program National Center for Advancing Translational Sciences [NCATS] NIH Chemical Genomics Center [NCGC] U.S. Environmental Protection Agency [EPA] National Institutes of Environmental Health Sciences [NIEHS] National Toxicology Program [NTP] U.S. Food and Drug Administration [FDA] Tox21 Assay Overview: Thyroid receptor (TR), a nuclear hormone receptor, plays an important role in development, proliferation, differentiation, metabolism, brain function, and cardiovascular system. […] To profile the Tox21 10K compound library in TR signaling, a cell-based GH3-TRE-Luc assay (GH3.TRE-Luc cell line, developed by the laboratory of Dr. Albertinka J. Murk, Wageningen University) was used to measure the inhibition of TR. GH3 (rat pituitary tumor) cells stably expressing a TR activity sensor consisting of two TR response elements and a luciferase reporter gene.\nTox21 Assay Protocol Summary: GH3.TRE-Luc cells were dispensed at 1500 cells/4 uL/well into 1536-well white solid bottom plates using a Multidrop Combi dispenser (Thermo Fisher Scientific Inc., Waltham, MA). After the assay plates were incubated at 37 C for 4 hours, 23 nL of library compound or DMSO controls was transferred to the assay plates by a pintool station (Kalypsys, San Diego, CA), followed by addition of 1 ul of T3 (1 nM, final concentration in the wells) to stimulate TR transactivation. The assay plates were incubated at 37 C for 23.5 h, and then 1 uL of CellTiter-Fluor reagent (Promega, Madision, WI) of measuring cytotoxicity was added to each well using a Bioraptr Flying Reagent Dispenser (FRD) workstation (Beckman Coulter, Indianapolis, IN, USA). The plates were incubated at 37 C and 5% CO2 for additional 30 min, and fluorescence intensity was measured by a ViewLux plate reader (PerkinElmer, Shelton, CT). For measuring luciferase reporter gene activity, 4 uL of ONE-Glo Luciferase Assay reagent (Promega) was added to each well using a Bioraptr FRD (Beckman Coulter), followed by 30 min incubation at room temperature. The luminescence intensity of plates was recorded by a ViewLux plate reader (PerkinElmer, Shelton, CT).", "values": [{"smiles": "CSc1ccc2c(c1)C(N1CCN(C)CC1)Cc1ccccc1S2", "note": "(stereo not given)", "Potency": "8.41 µM (active)"}, {"smiles": "CCN(Cc1cccnc1)C(=O)c1cccc(Cl)c1[C@]1(C)C(=O)N(Cc2ccc(OC)cc2OC)c2ccc(Cl)cc21", "Potency": "2.55 µM (active)"}, {"smiles": "Cc1[nH]cnc1C[C@H]1CCc2c(C)c3ccccc3n2C1=O", "Potency": "23.7 µM (active) and 13.3 µM (active)"}, {"smiles": "COc1cc(-c2ccc(N=C=O)c(OC)c2)ccc1N=C=O", "activity, negative = inhibition": "-5.94%"}, {"smiles": "O=S1(=O)CC(Cl)(Cl)C(Cl)(Cl)C1", "Potency": "1.37 µM (active)"}, {"smiles": "O=C(Nc1cccc(Cl)c1)OCC#CCCl", "Potency": "17.2 µM (active)"}, {"smiles": "CC1=C(/C=C/C(C)=C/C=C/C(C)=C/C=O)C(C)(C)CCC1", "Potency": "8.58 µM (active)"}, {"smiles": "C=CC(=O)OCC(CO)(COC(=O)C=C)COC(=O)C=C", "Potency": "1.73 µM (active) and 1.72 µM (active)"}, {"smiles": "NC(=NCCCCCCN=C(N)/N=C(\\N)Nc1ccc(Cl)cc1)/N=C(\\N)Nc1ccc(Cl)cc1", "Potency": "6.06 µM (active) [middle of 5 runs]"}, {"smiles": "Cc1cc2c(cc1C(F)(F)F)N(C(=O)Nc1ccc(Oc3cccnc3C)nc1)CC2", "Potency": "22 µM (active)"}, {"smiles": "O=C(OCC(COC(=O)c1ccccc1)(COC(=O)c1ccccc1)COC(=O)c1ccccc1)c1ccccc1", "activity, negative = inhibition": "-7.31%"}, {"smiles": "CCCCCCCCCCCCCCCC(=O)OC[C@H](O)[C@H]1OC(=O)C(O)=C1O", "Potency": "inactive"}, {"smiles": "CC[C@@]1(O)C(=O)OCc2c1cc1n(c2=O)Cc2cc3c(CN(C)C)c(O)ccc3nc2-1", "Potency": "2.37 µM (active)"}, {"smiles": "O=C(c1ccc(O)cc1O)c1ccc(O)cc1O", "Potency": "30.7 µM (active) and 54.5 µM (active)"}, {"smiles": "O=c1c(-c2ccccc2)c1-c1ccccc1", "Potency": "5.31 µM (active)"}, {"smiles": "Cc1cc(O)c2ccccc2c1O", "Potency": "33.5 µM (active)"}, {"smiles": "CCCCCCCCCCCCCCCS(=O)(=O)Oc1ccccc1", "activity, negative = inhibition": "12.4%"}, {"smiles": "CCCCCCCCNC(C)C(O)c1ccc(SC(C)C)cc1", "note": "(stereo not given)", "Potency": "5.96 µM (active)"}, {"smiles": "CCN(CCC#N)c1ccc(N=Nc2c(Cl)cc([N+](=O)[O-])cc2Cl)cc1", "Potency": "24.3 µM (active)"}, {"smiles": "O=c1cc(-c2ccc(O)cc2)oc2cc(O)cc(O)c12", "Potency": "61.9 µM (active) and 30.6 µM (active)"}, {"smiles": "CC(C)(C)c1ccc(C(=O)CCCN2CCC(OC(c3ccccc3)c3ccccc3)CC2)cc1", "Potency": "13.3 µM (active)"}, {"smiles": "N=C1N=C(N)c2cc3ccccc3cc21", "Potency": "13.7 µM (active)"}, {"smiles": "c1cc(C(c2ccc(OCC3CO3)cc2)c2ccc(OCC3CO3)cc2)ccc1OCC1CO1", "note": "(stereo not given)", "Potency": "12.2 µM (active)"}, {"smiles": "Clc1ccc2nsnc2c1NC1=NCCN1", "activity, negative = inhibition": "6.34%"}, {"smiles": "Oc1cccc(-c2c3nc(c(-c4cccc(O)c4)c4ccc([nH]4)c(-c4cccc(O)c4)c4nc(c(-c5cccc(O)c5)c5ccc2[nH]5)CC4)C=C3)c1", "Potency": "8.41 µM (active) and 7.5 µM (active)"}, {"smiles": "Cc1cc(C2CCCCC2)n(O)c(=O)c1", "Potency": "2.27 µM (active)"}, {"smiles": "C[C@H](CCC(=O)O)[C@H]1CC[C@H]2[C@@H]3CC[C@@H]4C[C@H](O)CC[C@]4(C)[C@H]3CC[C@]12C", "Potency": "17.2 µM (active) and 30.6 µM (active)"}, {"smiles": "CCCCCCC[N+](CC)(CC)CCCCc1ccc(Cl)cc1", "Potency": "12.7 µM (active)"}, {"smiles": "CC1(C)CCC(C)(C)c2cc(C(=O)Nc3ccc(C(=O)O)cc3)ccc21", "Potency": "48.6 µM (active)"}, {"smiles": "CCCCCCCC/C=C/CCCCCCCC1=NCCN1CCO", "Potency": "21.7 µM (active)"}, {"smiles": "NC(=O)NS(=O)(=O)c1ccc(N)cc1", "activity, negative = inhibition": "3.63%"}, {"smiles": "CC(C)(C)C(=O)OCOC(=O)[C@@H]1N2C(=O)[C@@H](NC(=O)[C@H](N)c3ccccc3)[C@H]2SC1(C)C", "activity, negative = inhibition": "-6.11% [at 32.5 µM]"}, {"smiles": "CCCCCCCCS(=O)C(C)Cc1ccc2c(c1)OCO2", "note": "(stereo not given)", "Potency": "62.3 µM (active)"}, {"smiles": "NNC(=O)c1cccc(C(=O)NN)c1", "activity, negative = inhibition": "6.77%"}, {"smiles": "C[C@@H](NCCCc1cccc(C(F)(F)F)c1)c1cccc2ccccc12", "Potency": "8.41 µM (active)"}, {"smiles": "O=C(NO)C1(NS(=O)(=O)c2ccc(Oc3ccc(F)cc3)cc2)CCOCC1", "activity, negative = inhibition": "-10.5%"}, {"smiles": "O=C(Nc1ccc(Oc2ccc(Cl)cc2)c(Cl)c1)c1cc(I)cc(I)c1O", "Potency": "29.8 µM (active)"}, {"smiles": "CC1=NC(C)OC1C", "note": "(stereo not given)", "activity, negative = inhibition": "-28.3%"}, {"smiles": "O=C(OC[C@H]1O[C@@H](OC(=O)c2cc(O)c(O)c(OC(=O)c3cc(O)c(O)c(O)c3)c2)[C@H](OC(=O)c2cc(O)c(O)c(OC(=O)c3cc(O)c(O)c(O)c3)c2)[C@@H](OC(=O)c2cc(O)c(O)c(OC(=O)c3cc(O)c(O)c(O)c3)c2)[C@@H]1OC(=O)c1cc(O)c(O)c(OC(=O)c2cc(O)c(O)c(O)c2)c1)c1cc(O)c(O)c(OC(=O)c2cc(O)c(O)c(O)c2)c1", "Potency": "3.76 µM (active) and 16.5 µM (active)"}, {"smiles": "CCCC(=O)OC[C@@H](OC(=O)CCC)[C@@H](OC(=O)CCC)[C@H](Cn1c2nc(=O)[nH]c(=O)c-2nc2cc(C)c(C)cc21)OC(=O)CCC", "Potency": "21.1 µM (active)"}]}]}
